{
  "source": "ChEMBL document CHEMBL4513216",
  "about": "“Probing the Open Global Health Chemical Diversity Library for Multistage-Active Starting Points for Next-Generation Antimalarials” (ACS Infect Dis, 2020)",
  "note": "Among all 65,000 compounds or so, about 2,100 (3.2%) showed an effect of 50% or more. The median lay at about -52%. This excerpt belongs to a sample that is enriched for strong results.",
  "data": [
    {"system": "Plasmodium falciparum", "assay": "Screen against P. falciparum Asexual Blood Stage (ABS), at 5uM", "format": "functional, Dd2", "conditions": "tested at 5 uM", "units": {"INHIBITION": "%"}, "values": [
      {"smiles": "CCCn1ncc(CN2CCCC(C(=O)c3ccc(SC)cc3)C2)c1C", "note": "(stereo not given)", "INHIBITION": 65.8},
      {"smiles": "CCn1ncc(CN2CCCC(C(=O)c3ccc(Cl)cc3)C2)c1C", "note": "(stereo not given)", "INHIBITION": 70.5},
      {"smiles": "Cc1c(CN2CCCC(C(=O)c3ccc(C(C)(C)C)cc3)C2)cnn1C", "note": "(stereo not given)", "INHIBITION": 57.9},
      {"smiles": "CCCn1ncc(CN2CCCC(C(=O)c3ccc(Cl)cc3C)C2)c1C", "note": "(stereo not given)", "INHIBITION": 78.4},
      {"smiles": "Cc1cc(Cl)ccc1C(=O)C1CCCN(Cc2cnc(N(C)C)s2)C1", "note": "(stereo not given)", "INHIBITION": -28.8},
      {"smiles": "COc1ccc(C(=O)C2CCCN(Cc3cnn(C)c3C)C2)c(OC)c1", "note": "(stereo not given)", "INHIBITION": 39.5},
      {"smiles": "Cc1cc(CN2C[C@@H]3COC[C@]3(CNC(=O)N3CCCC3)C2)no1", "INHIBITION": -22.5},
      {"smiles": "COCCNC(=O)[C@@]12CCO[C@@H]1CCN(Cc1c(C)noc1C)C2", "INHIBITION": -191},
      {"smiles": "O=C1CSC(c2ccc(O)c(Cl)c2)c2c(n(C3CCOCC3)[nH]c2=O)N1", "note": "(stereo not given)", "INHIBITION": -57.7},
      {"smiles": "CCC(C)N1CCC(Oc2ccc(C(=O)NCCN(C)C)cc2Cl)CC1", "note": "(stereo not given)", "INHIBITION": 79.7},
      {"smiles": "Cc1nc(C2(NCC(=O)NC(=O)NCC(F)(F)F)CCCCC2)no1", "INHIBITION": -29.3},
      {"smiles": "COc1cc(C)c(-c2ccc(F)c3c2OC(CN)C3)cc1C", "note": "(stereo not given)", "INHIBITION": 83.8},
      {"smiles": "Cn1ncc2c1NC(=O)CSC2c1ccccc1Cl", "note": "(stereo not given)", "INHIBITION": -82.5},
      {"smiles": "Cc1ccc(N2C[C@@H]3OCCN(Cc4c(C)noc4C)[C@@H]3C2)nn1", "INHIBITION": 6.3},
      {"smiles": "Cc1nc(C)c(C)c(N2CCC3(CCN(C)C3)C2)n1", "note": "(stereo not given)", "INHIBITION": 19.5},
      {"smiles": "CCc1nc(N)nc(N2CCCC3(CCN(C)CC3)CC2)c1C", "INHIBITION": 76.1},
      {"smiles": "CC(C)c1cc(N2CCCC3(CCN(C)C3)C2)ncn1", "note": "(stereo not given)", "INHIBITION": -28.1},
      {"smiles": "Cc1cc(NCCN)nc(-c2ccccc2O)n1", "INHIBITION": 79.2},
      {"smiles": "Cc1cc(NCCc2c[nH]cn2)nc(-c2cccnc2)n1", "INHIBITION": -108.15},
      {"smiles": "Cn1nc(C2CC2)c2c1NC(=O)CC2c1cc(CN2CCCC2)cs1", "note": "(stereo not given)", "INHIBITION": 81.9},
      {"smiles": "CCN1CCC2(CC1)NC(=O)c1cc(Br)ccc1-n1nnnc12", "INHIBITION": -47.7},
      {"smiles": "O=C(N1CCCC1)N1C[C@@H]2CCNC[C@@H]21", "INHIBITION": -67.9},
      {"smiles": "FC(F)CNc1cnc(C2CCNCC2)cn1", "INHIBITION": -139},
      {"smiles": "O=C(Nc1ccc(Cl)cn1)c1cncc(C2CCNCC2)n1", "INHIBITION": 70},
      {"smiles": "Cc1nn(CCNC(C)Cn2cncn2)c(C)c1Cl", "note": "(stereo not given)", "INHIBITION": -44.7},
      {"smiles": "FC(F)(F)c1nc(C2CCNCC2)no1", "INHIBITION": -40.3},
      {"smiles": "FC(F)(F)c1cc(C2CCNCC2)nc(-c2ccsc2)n1", "INHIBITION": 89.2},
      {"smiles": "c1c[nH]c2nc(C3CCNCC3)nc-2c1", "INHIBITION": -162},
      {"smiles": "CS(=O)(=O)CCCNCc1c(Cl)cccc1N1CCCC1", "INHIBITION": 72},
      {"smiles": "CCOCCN1CCO[C@H]2[C@H](OCc3ccccn3)CC[C@@H]21", "INHIBITION": -65.4}
    ]}
  ]
}
